Assay outcomes as filed in PubChem.
A selection follows.
aSyn UTR act: Activators via SNCA 5'UTR binding, MLPCN | activity score, % (tested at 7.5 µM), hits read low | AID 1814 | 7.1% of 300,000 active | alpha-synuclein 5'UTR reporter, activators screen; in the data active means activity score below about -60%
* hit, by the source's call.

SMILES	aSyn UTR act
COc1ccc(/C=N/NC(=O)c2[nH]c3ccc(Br)cc3c2-c2ccccc2)cc1	80
CCCOC(=O)c1ccc(NC(=O)CC(C)(C)C)cc1	-109*
O=C(Nc1ccc(NC(=O)c2cccs2)cc1)c1ccccc1	-140*
N#Cc1ccc(CO/N=C/c2ccccc2)cc1	-95*
Cc1cccc(C(=O)Nc2ccc(C(=O)c3ccccc3)cc2)c1	-106*
Cc1cc(O)ccc1N/C=C/c1onc(C)c1[N+](=O)[O-]	-110*
N#Cc1ccc(/C=C(\C(=O)C(=O)O)c2ccc3ccccc3n2)cc1	-76*
CC(C)(C)NC(=O)Nc1ccc(Br)cc1	-138*
CCOc1ccccc1C(=O)Nc1c[nH]c(=O)[nH]c1=O	62
Cc1ccc(-n2ncc3c(NCc4cccnc4)ncnc32)cc1C	-90*
COc1cccc(/C=N/Nc2nc(C)cc(=O)[nH]2)c1OC	-79*
CN1CCN(c2ccc(-c3ccnn3C(=O)Nc3ccccc3)cc2)CC1	-72*
Cc1ccc(O)c(-c2cc(C(=O)Nc3cccnc3)[nH]n2)c1	-166*
Cc1nn(C)cc1CNC(=O)Nc1ccc(Cl)c(Cl)c1	-145*
Cc1ccccc1C(=O)N/N=C/c1ccsc1C	-148*
Cc1ccnc(NC(=O)c2cc3ccccc3o2)c1	97
COc1ccc(C(=O)Nc2ccccc2C(=O)Nc2cccc(C)n2)cc1	-86*
CC(=O)c1ccc(S(=O)(=O)N(Cc2cc3cc4c(cc3[nH]c2=O)OCCO4)CC2CCCO2)cc1 (stereo not drawn)	-180*
O=C(Nc1ccc(N2CCCC2)cc1)c1cccc(Cl)c1Cl	-100*
Oc1c(N=NC(=S)Nc2ccccc2F)c2ccccc2n1Cc1ccccc1Cl	87
O=C(NNC(=O)c1cccs1)c1ccc2ccccc2c1	-71*
COc1ccc(C(=O)/C=C/C(=O)N(CC(=O)NC2CCCCC2)Cc2cccs2)c(O)c1	71
CCCc1cc2c(=O)c(-c3ccccn3)coc2cc1OC	-158*
COc1ccc(NC(=O)Nc2ccc3nccnc3c2)cc1	-122*
CCOc1cc(/C=C2\CN(CC)C/C(=C\c3ccc(O)c(OCC)c3)C2=O)ccc1O	102
SMILES	aSyn UTR act
COc1cccc(NC(=O)c2ccc3c(c2)N(C)CCS3)c1	-117*
CCCN1CCN(C(=O)c2cc(COc3ccc(F)c(F)c3)on2)CC1	-74*
Cc1ccc(C2(C)NC(=O)N(CC(=O)Nc3ccc(-c4nc5ccc(C)cc5s4)cc3)C2=O)cc1 (stereo not drawn)	-160*
Cc1ccc(C(=O)/C=C/Nc2ccccc2C(N)=O)o1	-200*
COc1ccc(/C(N)=N/OC(=O)CCC2CCCC2)cc1	-71*
N=c1c2ccccc2nnn1-c1ccc(C(F)(F)F)cc1	-147*
O=c1c2c3c(sc2nc2sc(CN4CCCCC4)cn12)CCCC3	-87*
O=C(Nc1nc(-c2ccccn2)cs1)c1cccc(-n2cnnn2)c1	83
CC(=O)NC(=S)Nc1ccc2oc(-c3cc(F)c(F)cc3Cl)nc2c1	-111*
c1ccc(OCc2cc(-c3ccccc3)no2)cc1	-169*
CCc1ccc(-c2nc(CSCC(=O)NC3CC3)c(C)o2)cc1	71
Cc1ccc(OCC(=O)N/N=C/C=C/c2ccco2)c(Br)c1	-64*
CCOc1cc(C(C(=O)NCC2CCCO2)N(C(=O)Cn2nnc3ccccc32)c2ccc(C(C)=O)cc2)ccc1O (stereo not drawn)	-67*
COc1ccc(C(=O)N[C@H](C(=O)Nc2nc3c(s2)CCCC3)C(C)C)cc1	-201*
O=C(CCl)Oc1ccc2occ(C(=O)c3cccs3)c2c1	-193*
C=CCNc1ncnc2c1[nH]c1ccc(Cl)cc12	-197*
O=C(N/N=C/c1ccc2nccnc2c1)c1ccccc1O	-150*
Nc1nonc1-c1noc(COc2ccccc2Cl)n1	-162*
COc1ccc2nc(/N=C\N(C)C)sc2c1	-92*
CC(/C=C1\NC(=S)NC1=O)=C\c1ccccc1	-62*
COc1ccccc1-c1cc(C(=O)Nc2cccnc2)no1	55
Cc1cc2nc3c(nc2cc1C)CCCC3	-178*
COCc1nc(-c2ccc(-c3ccc(C)cc3)nc2OC)no1	-190*
C=CCN1N=C(/C=C/c2ccc(C)cc2)CCC1=O	-89*
O=C1/C(=N\S(=O)(=O)c2cccs2)C([n+]2cccc(Cc3ccccc3)c2)=C([O-])c2ccccc21	85
SMILES	aSyn UTR act
O=C(Nc1nc(-c2ccco2)cs1)c1ccccc1	-181*
CCN(CC)CCNC(=O)c1nn(-c2ccc(C)cc2)c(=O)c2c1c1ccccc1n2C	-64*
O=c1c(-c2ccc3c(c2)OCCO3)coc2c(CN3CCOCC3)c(O)ccc12	-94*
COC(=O)CCc1sc(Nc2ccccc2)nc1-c1ccc(OC)cc1	-62*
O=C(Nc1ccc2c(c1)C(=O)OC2)c1ccc(F)cc1F	-63*
C(=C\c1cccc2ccccc12)/c1nnc(-c2cccs2)o1	-69*
Cc1ccsc1/C=N\NC(=O)c1cc(C(C)(C)C)[nH]n1	-138*
CC(=O)C1=C(C)NC(SCC(=O)c2ccccc2)=C(C#N)C1c1ccco1 (stereo not drawn)	-162*
CSc1cccc(NC(=O)/C=C/c2cccc(Cl)c2)c1	-218*
Cc1c([N+](=O)[O-])c(C(=O)Nc2ccc3c(c2)OCCO3)nn1C	-140*
NS(=O)(=O)c1ccc(N=Nc2ccc(O)c3ncccc23)cc1	64
Cc1ccnc(Nc2nc(-c3ccc(F)cc3)cs2)c1	-162*
O=C(Nc1nc(-c2nc3ccccc3s2)cs1)C1COc2ccccc2O1 (stereo not drawn)	-136*
C(=N\Nc1nc2ccccc2[nH]1)/c1cccs1	-172*
COc1ccc(OCCSc2nnc3sc4ccccc4n23)cc1	-131*
O=[N+]([O-])c1ccc(-c2cc(-c3ccc(Cl)cc3)n[nH]2)cc1	-75*
CCOC(=O)N1CC=C2C(C#N)=C(N)C(C#N)(C#N)[C@H](c3ccccc3OCC)[C@H]2C1	-90*
Cc1cc(NC(=O)CC2CCCC2)ccc1Br	-123*
Cn1c(=S)[nH]c2sc3c(c2c1=O)CCC(C(C)(C)C)C3 (stereo not drawn)	-87*
Cc1ccc(-c2nc(CS(=O)(=O)CC(=O)NC3CCC(C)CC3)c(C)o2)cc1 (stereo not drawn)	-102*
COc1ccc(NC(=O)CC2CC3CCC2C3)cn1 (stereo not drawn)	-68*
CC(C)Oc1cccc(-c2cc(C(=O)N3CCN(c4ncccn4)CC3)c3ccccc3n2)c1	-64*
O=C(CCS(=O)(=O)c1ccccc1)N(CCCN1CCOCC1)c1nc2ccccc2s1	-106*
O=C(OCCOc1ccccc1)c1n[nH]c2ccccc12	-168*
Cc1ccc(C2(C)NC(=O)N(CC(=O)Nc3nc(-c4ccccn4)cs3)C2=O)cc1 (stereo not drawn)	80
SMILES	aSyn UTR act
CC1(C)Cc2c(sc(NC(=O)COc3ccc(Cl)cc3Cl)c2C(N)=O)C(C)(C)N1	62
Cc1ccc(/C(N)=N/OC(=O)CCCc2ccccc2)cc1	-68*
Cc1cc(C)nc(Nc2n[nH]c(-c3ccccc3Cl)n2)n1	-141*
COc1cc(OC)cc(C(=O)Nc2ccc(Nc3ccccc3)cc2)c1	-165*
COc1cccc(NC(=O)n2nc(N)cc2-c2ccc(Cl)cc2)c1	-69*
CC1CCN(c2nc3ccc(C(=O)NCCCN4CCCCC4C)cc3s2)CC1 (stereo not drawn)	-277*
O=C(Nc1ccc(NC(=O)c2ccccc2)nc1)c1ccncc1	-81*
CCOC(=O)c1sc(NC(=S)NC(=O)c2ccccc2)nc1C	-216*
S=C(c1ccc(-c2ccc(Br)cc2)o1)N1CCOCC1	-178*
O=C(CSc1ncnc2ccccc12)c1cccs1	-137*
COc1cc2c(cc1OC)C(c1ccccc1)N(C(=O)c1cccc(S(C)(=O)=O)c1)CC2 (stereo not drawn)	-67*
Cc1ccccc1-c1nnc(SCc2ccccc2)o1	-191*
C=CCN(C(=O)c1oc2c(Cl)cc(C)cc2c1C)C1CCS(=O)(=O)C1 (stereo not drawn)	-71*
Cc1nc2ccc(NC(=O)N(C(C)C)C(C)C)cc2s1	-90*
N#C/C(=N/Nc1ccc(OC(F)(F)F)cc1)C(N)=S	-71*
O=C(NC(=S)Nc1cccnc1Cl)c1ccco1	-62*
